Nrf2 inh – inhibitors of Nrf2 signaling. A549 ARE-Fluc reporter, luciferase luminescence, 18-24 h. Potency, µM (highest dose often 46 µM), for the others: top-dose activity change, negative = inhibition, most hits filed as inhibitors. 360,000 compounds, 2.1% hits; further: on the % scale 0 is the no-effect control and ±100 the full control effect; nearly all actives have a fitted effect of over 60% in size
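Quantitative HTS in A549 cells stably bearing an antioxidant response element-firefly luciferase construct. Inhibition of Nrf2-driven transcription was scored by luminescence after 18-24 h of compound exposure at 37 °C.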
A549 tox-1 – counter-screen for Nrf2 inhibitors: cytotoxicity in A549 cells | A549 ARE-Fluc cells, CellTiter-Fluor viability, 18-24 h | Potency, µM (series often up to 46 µM), inactives show at the top dose activity change, negative = cytotoxicity, usual class: inhibitors | 390,000 compounds, 0.16% hits; further: on the % scale 0 is the no-effect control and ±100 the full control effect
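A549 ARE-Fluc cells in 5% FBS OPTI-MEM, 5000 cells/well, rested 2 h then exposed to compounds in concentration-response for 18-24 h at 37 °C. Viability by CellTiter-Fluor fluorescence (Ex 405/Em 525) after 30 min; luciferase luminescence (BugLite, 15 min, RT) read afterwards.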
Nrf2 activator – activators of Nrf2 (ARE) signaling | 410,000 compounds, 0.31% hits | Potency, µM (top dose mostly 46.1 µM), without a hit: at the highest dose activation, most hits filed as activators | AID 624171 | AREc32 ARE-luciferase reporter (MCF7-derived line), luminescence, 24 h; further: % of control where 0% means no effect; nearly all actives have a fitted effect of over 65% in size
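Nrf2 activation is followed as ARE-luciferase induction in the AREc32 line after one day of compound treatment; luminescence is read with Steady-Glo.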
Pin1 inhibitor – inhibitors of human Pin1. Pin1 FP peptide displacement, HiFluor488, 10 min. Potency, µM (doses to about 115 µM), without a hit: at the highest dose activity, negative = inhibition, actives largely listed as inhibitors. AID 504891. Q13526. 390,000 compounds, 0.009% hits; active means well fitted inhibition curve with a large enough effect in the polarisation, with a control signal flat, not every such curve was filed as active; inconclusive means small, poorly fitted or top-dose-only effect, or effect the other way, or a change in a side signal; inactive means no such curve, though single readings can be large or run the other way; the % refers to the polarisation; further: on the % scale 0 is the no-effect control and ±100 the full control effect
Target sequence (Q13526 whole entry, looked up): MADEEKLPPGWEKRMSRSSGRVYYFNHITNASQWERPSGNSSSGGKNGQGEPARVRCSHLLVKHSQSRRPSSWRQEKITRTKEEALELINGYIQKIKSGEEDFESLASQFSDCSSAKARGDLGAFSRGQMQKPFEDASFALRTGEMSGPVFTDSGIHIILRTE
FLuc enzyme inh – blocks purified firefly luciferase in Nrf2 counterscreen | shares compounds with Nrf2 inh | purified firefly luciferase, luminescence inhibition | Potency, µM (titrated, usually from 57.5 µM), inactives show top-dose activity change, negative = inhibition, hits mostly inhibitors | 1,400 compounds, 4% hits; further: on the % scale 0 is the no-effect control and ±100 the full control effect; nearly all actives have a fitted effect of over 65% in size
Target sequence (P08659 whole entry, looked up): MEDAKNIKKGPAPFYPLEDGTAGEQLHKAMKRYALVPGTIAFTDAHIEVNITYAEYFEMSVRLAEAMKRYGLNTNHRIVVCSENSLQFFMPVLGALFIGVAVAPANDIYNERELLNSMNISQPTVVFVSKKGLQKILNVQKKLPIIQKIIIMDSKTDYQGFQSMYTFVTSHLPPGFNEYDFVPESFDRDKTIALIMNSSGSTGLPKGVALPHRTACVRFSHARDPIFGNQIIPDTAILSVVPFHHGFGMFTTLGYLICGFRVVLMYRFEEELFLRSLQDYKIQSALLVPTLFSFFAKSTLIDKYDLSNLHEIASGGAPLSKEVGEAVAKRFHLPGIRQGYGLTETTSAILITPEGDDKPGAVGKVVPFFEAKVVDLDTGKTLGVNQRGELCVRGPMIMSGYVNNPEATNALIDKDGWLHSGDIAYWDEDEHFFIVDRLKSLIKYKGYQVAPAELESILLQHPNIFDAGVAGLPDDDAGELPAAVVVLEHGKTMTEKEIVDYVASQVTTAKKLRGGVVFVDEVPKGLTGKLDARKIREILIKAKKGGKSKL
A549 tox-2 – A549 cytotoxicity, Nrf2 inhibitor counterscreen; shares compounds with Nrf2 inh; A549 ARE-Fluc cells, cytotoxicity counterscreen; Potency, µM (titrated, usually from 46.1 µM), without a hit: top-dose activity change, negative = cytotoxicity, most hits filed as inhibitors; 1,400 compounds, 2% hits; AID 720523;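 further: cells exposed to compounds for 18 to 24 hours; on the % scale 0 is the no-effect control and ±100 the full control effect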
ARE-Fluc inh – Nrf2 inhibition confirmed, A549 ARE-luciferase | shares compounds with Nrf2 inh | AID 720524 | Potency, µM (titrated, usually from 46.1 µM), inactives show at the highest dose activity change, negative = inhibition, hits mostly inhibitors | 1,400 compounds, 74% hits | A549 ARE-firefly luciferase reporter, luminescence; further: on the % scale 0 is the no-effect control and ±100 the full control effect; nearly all actives have a fitted effect of over 65% in size
* marks the source's active call; other numbers are inactive results; ? = inconclusive; . = not tested or not shown; [ ] = remark or other dose. An excerpt weighted towards active compounds, which were near 2.2% of everything screened. Unless noted, the call rests on the fitted dose curve; in most records, active means well fitted curve in the direction sought with a large enough effect; inconclusive means small, poorly fitted or top-dose-only effect, or another doubt; inactive means no such curve, though single readings can be large; an effect the other way counts as inactive or inconclusive. Potency means the concentration at half of the fitted maximal effect.

SMILES | Nrf2 inh | A549 tox-1 | Nrf2 activator | Pin1 inhibitor | FLuc enzyme inh | A549 tox-2 | ARE-Fluc inh
COc1cc(OC)c(/C=C/c2c3ccccc3cc[n+]2C)c(OC)c1 | . | . | . | . | 1.2% | ? | 2.06µM*
COc1ccc(CNC(=S)NC2CCCC2)cc1 | 42.8% | 14.2% | -0.6%[9.22 µM] | 1.4% | . | . | .
Cc1ccc(SCC(Cc2ccccc2)N2CCN(C)CCC2=O)cc1 (stereo not drawn) | 22.6% | 1.9% | . | -10.4% | . | . | .
CCOC(=O)N1CCN([N+]([O-])=NOc2cc(O/N=[N+](\[O-])N(CC)CC)c([N+](=O)[O-])cc2[N+](=O)[O-])CC1 | 13.5% | -21.6% | . | -8.4% | . | . | .
CCN(Cc1ccccc1)S(=O)(=O)c1ccc(C(=O)N2CCN(c3nc4ccccc4s3)CC2)cc1 | 1.84µM* | -13.5% | 0.0% | 11.7% | -11.0% | -0.5% | 7.31µM*
O=C(CN1CCN(Cc2ccccc2Cl)CC1)N/N=C/C=C/c1ccco1 | -13.3% | -0.9% | ? | 1.4% | . | . | .
CC(=O)OCC(=O)C1(O)CCC2C3CC(F)C4=CC(=O)CCC4(C)C3C(O)CC21C (stereo not drawn) | 0.0651µM* | -4.7% | -0.2% | 11.6% | 0.7% | -12.1% | 0.0184µM*
COc1ccc(N2CCN(c3ncnc4onc(C)c34)CC2)cc1 | 9.2µM* | 5.2% | -1.4% | 0.0% | 3.3% | -2.2% | 7.31µM*
CCCN(CCC)S(=O)(=O)c1ccc(C(=O)Nc2nnc(-c3cccc(OC)c3)o2)cc1 | 6.51µM* | ? | -1.0%[9.22 µM] | -0.3% | 1.7% | ? | 4.61µM*
O=C1N[C@@H](Cc2ccccc2)COC(=O)[C@H](Cc2ccc(F)cc2)CC/C=C/C[C@@H]1CC(=O)N(CCO)Cc1ccccc1 | -29.0% | -5.4% | 4.0% | 1.8% | . | . | .
Cc1ccc(NC(=O)C2CC(=O)N(Cc3ccccc3)C2)cc1S(=O)(=O)N1CCCCCC1 (stereo not drawn) | ? | -13.6% | -0.2% | 3.9% | . | . | .
c1csc(CNc2ncnc3nc[nH]c23)c1 | ? | -0.2% | -0.4% | -0.5% | . | . | .
c1ccc2c(N=NN3CCCCC3)ccnc2c1 | . | . | . | . | -24.0% | -23.7% | 5.8µM*
CC(C)Cn1c(N)c(C(=O)CSc2ccc3c(c2)OCCO3)c(=O)n(C)c1=O | 0.651µM* | -29.2% | 0.3% | -4.7% | -0.6% | -5.2% | 1.84µM*
CN(C)c1cccc(S(=O)(=O)N2CCCN(S(=O)(=O)c3ccc4c(c3)OCCO4)CC2)c1 | -11.8% | 0.6% | . | 18.9% | . | . | .
CCOc1ccc(CCNC(=O)c2cc3c(=O)oc4ccc(C)cc4c3s2)cc1OCC | 6.9% | 1.5% | 0.1% | 1.0% | . | . | .
Cc1ccc(C(=O)Oc2ccccc2N2C(=O)C3CCCCC3C2=O)cc1 (stereo not drawn) | 1.3µM* | 8.3% | -1.8% | -14.9% | -1.6% | -0.1% | 3.26µM*
O=S(=O)(c1ccccc1Cl)N1CCCC1c1nc(-c2ccc(Cl)cc2)no1 (stereo not drawn) | 5.8µM* | -15.4% | 2.0% | 48.6% | -7.6% | 9.9% | 13µM*
O=C(O)CCC(NC(=O)c1ccc(Cl)cc1)C(=O)O (stereo not drawn) | 6.8% | 1.5% | -0.5% | -2.7% | . | . | .
CCN1/C(=C\C(=S)Nc2ccccc2)Sc2ccccc21 | ? | ? | 2.3% | 14.7% | . | . | .
CC(=O)c1sc(NC(=O)C2(F)C(F)(F)C(F)(F)C(F)(F)C(F)(F)C2(F)F)nc1C | 5.8µM* | ? | 7.2% | 0.3% | ? | ? | 6.51µM*
CC1Cc2cc(S(=O)(=O)NCc3ccccc3)ccc2N1C(=O)C1CCC1 (stereo not drawn) | 1.64µM* | -3.2% | 0.4% | -3.3% | 2.0% | 0.2% | ?
COc1ccc(/C(C)=N/NC(=O)c2cc(-c3cccnc3)nc3ccccc23)cc1 | -1.6% | -0.5% | 2.0% | -3.1% | . | . | .
CCc1ccc(NC(=O)Cn2c(=O)n(CCC(=O)NCCc3ccc(OC)c(OC)c3)c(=O)c3ccccc32)cc1 | -10.1% | -1.4% | -0.9% | -7.4% | . | . | .
COc1ccc(N2CCN(S(=O)(=O)c3ccc4c(c3)CC(C)N4C(C)=O)CC2)cc1 (stereo not drawn) | 9.2µM* | -9.4% | -0.7% | -1.7% | 4.0% | -4.0% | 5.8µM*
SMILES | Nrf2 inh | A549 tox-1 | Nrf2 activator | Pin1 inhibitor | FLuc enzyme inh | A549 tox-2 | ARE-Fluc inh
CCCN(CCC)C1=CC(=[N+]2CCCC2)CC(C)(C)C1 | 2.06µM* | -16.9% | 2.3% | -3.4% | -0.4% | -9.8% | 4.61µM*
Cc1ccc(Cl)cc1NC(=O)C(C)n1nnc2sc3c(c2c1=O)CCCC3 (stereo not drawn) | 6.0% | -4.0% | 0.0% | -0.3% | . | . | .
N#Cc1c(NC(=O)CSc2ncnc3sccc23)oc(-c2ccco2)c1-c1ccco1 | -2.2% | -7.7% | 10µM* | ? | . | . | .
O=C(N/N=C/c1sc(N2CCOCC2)nc1-c1ccccc1)c1cccc(S(=O)(=O)N2CCCC2)c1 | 2.59µM* | ? | 2.6% | ? | 1.5% | -17.3% | 23.1µM*
CCOC(=O)c1cc(-c2ccc(C)cc2)n(CCC(=O)NCc2ccccc2)c1C | 8.2µM* | -21.4% | -0.2% | 3.3% | 0.6% | -15.4% | -23.0%
Cc1cc(=O)n(CC(=O)N2CCN(c3ccccc3F)CC2)c2c1c(C)nn2C | 8.2µM* | -6.4% | 0.5% | -8.1% | 1.2% | -6.8% | ?
COc1ccc(OC)c(/C=C/c2ccc3ccccc3[n+]2C)c1 | . | . | . | . | -2.1% | -33.2% | 7.31µM*
COc1ccccc1NS(=O)(=O)c1ccc(C)c(C(=O)NC2CCN(Cc3ccccc3)CC2)c1 | ? | 3.1% | 5.0% | 0.5% | . | . | .
Clc1cccc(Cl)c1C[n+]1cccc2ccccc21 | 4.11µM* | -13.5% | -1.0% | ? | 1.3% | 3.9% | ?
CCN1C(=O)C(Cc2nc3ccccc3c(=O)n2-c2ccccc2)c2cc(Br)ccc21 (stereo not drawn) | ? | -19.3% | 9.6% | -1.1% | . | . | .
COc1cc(NS(=O)(=O)c2ccc3c(c2)CC(C)N3C(=O)C2CCC2)cc(OC)c1OC (stereo not drawn) | 6.51µM* | -25.8% | . | 4.8% | -1.9% | -15.6% | 2.59µM*
NNS(=O)(=O)c1ccc(Cc2ncc(C(F)(F)F)cc2Cl)s1 | -4.3% | -6.0% | 0.4% | -5.8% | . | . | .
O=C(Nc1nc(-c2cc3ccccc3o2)cs1)c1ccc(S(=O)(=O)N2CCCC2)cc1 | 4.11µM* | -25.4% | -0.6% | 82.1% | -17.2% | -19.4% | 5.17µM*
O=C(Cn1c(=O)n(Cc2ccco2)c(=O)c2sc3ccccc3c21)Nc1ccccc1C(F)(F)F | 11.1% | -0.8% | 4.5% | 16.0% | . | . | .

Screening results deposited in PubChem by National Center for Advancing Translational Sciences (NCATS).
